# The list is not random: actives were taken first. Their share in the collection is about 11%.
# L3MBTL1 inh – qHTS Assay for the Inhibitors of L3MBTL1; actives 0.66% (n = 230,000); AlphaScreen L3MBTL1–H3K9me1 peptide binding; Lethal(3)malignant brain tumor-like protein 1 (Homo sapiens), Q9Y468; AID 485360, 2010; Potency, µM (highest dose often 57.1 µM), actives largely listed as inhibitors; also: nearly all actives have a fitted effect of over 60% in size
#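 L3MBTL1 (50 nM) pre-complexed 30 min with biotinylated H3(1-15)K9me1 peptide (75 nM), then compounds added for 30 min at room temperature; AlphaScreen streptavidin donor/nickel chelate acceptor beads (10 ug/mL final) read after 30 min dark incubation.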
# G9a inh – qHTS Assay for Inhibitors of Histone Lysine Methyltransferase G9a. Histone-lysine N-methyltransferase EHMT2 (Homo sapiens), Q96KQ7. G9a H3K9 monomethylation, AlphaScreen, 2 h. Potency, µM (highest dose often 102 µM), most hits filed as inhibitors. actives 8.8% (n = 350,000). AID 504332, 2011; also: nearly all actives have a fitted effect of over 75% in size
#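 Quantitative HTS format: methyltransferase activity on a biotin-tagged H3K9 peptide is measured by AlphaScreen, using a rabbit anti-monomethyl-H3K9 antibody with streptavidin donor and anti-IgG acceptor beads. Final levels are 20 nM enzyme, 500 nM peptide, 20 uM SAM; 2 h RT.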
# BAZ2B inh – qHTS Assay for Inhibitors of BAZ2B. AlphaScreen BAZ2B-H3K14Ac peptide displacement. Potency, µM (top dose mostly 114 µM), usual class: inhibitors. actives 4.4% (n = 360,000); also: nearly all actives have a fitted effect of over 60% in size
#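 AlphaScreen displacement of biotin-H3(5-23)K14Ac peptide (50 nM final) from BAZ2B (50 nM final) in PBS pH 7.4, 0.01% Tween-20; complex preformed 30 min RT, then compounds (top 110 uM) 30 min RT, beads 20 min dark.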
# HP1b chromo inh – HTS for Inhibitors of HP1-beta Chromodomain Interactions with Methylated Histone Tails; AID 540317, 2011; Potency, µM (titrated, usually from 114 µM), most hits filed as inhibitors; Chromobox protein homolog 1 (Homo sapiens), P83916; actives 0.56% (n = 390,000); AlphaScreen HP1-beta / biotin-H3K9me3 peptide binding; also: nearly all actives have a fitted effect of over 70% in size
#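 AlphaScreen: HP1-beta (50 nM) preformed 30 min with biotin-H3(1-18)K9me3 peptide (50 nM) in PBS pH 7.4, 0.01% Tween-20. Compound added for 30 min at RT, then streptavidin donor/nickel chelate acceptor beads (10 ug/mL) for 30 min.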
# JMJD2A Tudor – qHTS Assay for Inhibitors of JMJD2A-Tudor Domain. AlphaScreen JMJD2A-Tudor / H3K4me3 peptide binding. Potency, µM (titrated, usually from 114 µM), actives largely listed as inhibitors. actives 4.4% (n = 390,000); also: nearly all actives have a fitted effect of over 50% in size
# A number is an active result; . = inactive; ? = inconclusive; / = no result shown; ! = a repeat was not active; [ ] = another dose, or the depositor's remark. Calls follow the shape of the dose curve; as a rule, active = well fitted inhibition curve with a large enough effect; inconclusive = small, poorly fitted or top-dose-only effect; inactive = no such curve, though single readings can be large or run the other way.
SMILES,L3MBTL1 inh,G9a inh,BAZ2B inh,HP1b chromo inh,JMJD2A Tudor
CCOC(=O)/C(C#N)=C1\SS/C(=C(/C#N)C(=O)OCC)S1,/,1.58µM,?,/,/
Fc1ccccc1-c1n[nH]c(=S)n1/N=C/c1c[nH]c2ccccc12,/,0.71µM,?,.,35µM
O=C(NNc1ccc([N+](=O)[O-])cc1)C1CC1c1ccccc1 (stereo not drawn),.,10µM,.,.,.
COc1ccc(NC(=O)CN(C)C(=O)C2CCCO2)cc1 (stereo not drawn),.,.,.,.,.
C/C(CCc1ccc2c(c1)OCO2)=N\N=C(/N)SC1CC(=O)N(c2ccccc2F)C1=O (stereo not drawn),.,.[0.501 µM],16µM,.,.
Cc1ccc(/C(O)=C2/C(=O)C(=O)N(c3ccccn3)C2c2cccc([N+](=O)[O-])c2)cc1 (stereo not drawn),/,35µM,.,.,.
CCCCn1c(N)c(N(CCOC)C(=O)c2cc(-c3ccc(OC)c(OC)c3)nc3ccccc23)c(=O)[nH]c1=O,.,11µM,.,.,.
O=C(CN1C(=O)COc2ccc(S(=O)(=O)N3CCCC3)cc21)N1CCN(c2cccc(C(F)(F)F)c2)CC1,/,.,.,.,.
Cc1nn(C)c(C)c1NC(=O)CCl,.,45µM,35µM,.,.
CCc1nnc(SCC(=O)Nc2cccc(C(F)(F)F)c2)c2cc3oc(C)cc3n12,/,.,.,.,.
O=C(NCCc1csc(-c2ccccc2)n1)c1ccc(Br)o1,.,.,.,.,.
Cn1c(-c2ccc3c(c2)OCO3)cnc1NC(=O)CCC(=O)NCCc1ccccc1,.,.,?,.,56µM
O=C(NCCCC1CCCC1)C1CCC(=O)N(Cc2ccc(Cl)cc2)C1 (stereo not drawn),/,/,.,.,.
CCCSc1oc(-c2cccs2)nc1S(=O)(=O)c1ccc(Cl)cc1,/,.,.,.,.
O=C(O)c1ccc(Nc2nc(-c3ccccc3)nc3ccccc23)cc1,/,?,.,.,40µM
Cc1cccc(C(=O)Nc2cccc(C(=O)OCc3cc(=O)n4nc(C5CC5)sc4n3)c2)c1,/,.[12.7 µM],.,.,.
CC(C)c1ccc(NC2CCCN(C(=O)c3cnsn3)C2)cc1 (stereo not drawn),/,35µM,?,.,.
CC(C)/C(=N\NS(=O)(=O)c1ccc(Br)cc1)c1cccs1,.,?,.,.,50.1µM
COc1cccc(NC(=O)Cn2c(=O)n(-c3ccccc3)c(=O)c3c4c(sc32)CCCC4)c1,/,.,.,.,.
Cc1cn2c(=O)cc(COC(=O)COc3ccc(C)c(C)c3)nc2s1,/,?,.,.,.
CCc1ccc(-c2cc(C)no2)cc1S(=O)(=O)NCc1ccco1,/,71µM!,?,.,.
Cc1onc(-c2ccccc2)c1C(=O)Nc1nnc(C(C)C)s1,/,/,.,.,.
Cc1ccc2c(CN3CCC(C(N)=O)CC3)cc(=O)oc2c1C,/,.,.,.,.
Cc1c(-c2ccc(Br)cc2)nc2ccccn12,.,44.7µM,.,.,.
CCCn1nnc(NC(=S)NC(=O)c2cccs2)n1,.,14µM,.,.,7.9µM
SMILES,L3MBTL1 inh,G9a inh,BAZ2B inh,HP1b chromo inh,JMJD2A Tudor
COCCn1c(=O)cnc2cnc(N3CCN(C)CC3)nc21,/,.[0.501 µM],/,/,/
Cc1ccc2nc(-c3ccc(NC(=S)NC(=O)C(C)C)cc3)sc2c1,/,.[2.33 µM],.,.,.
CCN(CC)S(=O)(=O)c1ccc2c(c1)N(CC(=O)NCc1ccc(F)cc1)C(=O)CO2,/,.,.,.,.
O=[N+]([O-])c1ccccc1/C=C/C=N/Nc1nc(N2CCCCC2)nc(N2CCCCC2)n1,.,40µM,?,?,?
Cc1ccc(S(=O)(=O)C(CNC(=O)c2ccccc2F)c2cccs2)cc1 (stereo not drawn),/,.,.,.,.
O=C(COC(=O)COc1ccccc1)Nc1ncc([N+](=O)[O-])s1,.,?,.,.,79.4µM
CC(=O)Nc1ccc(S(=O)(=O)Nc2cc(C)cn(Cc3ccccc3)c2=O)cc1,/,.,.,.,25.1µM
N#Cc1c(-c2ccccc2)cc(-c2ccc3c(c2)OCO3)[nH]c1=O,.,.,.,.,.
COc1ccc(CNC(=O)CNS(=O)(=O)c2cccc(C#N)c2)cc1OC,/,50µM,.,.,.
CCN(Cc1ccccc1)C(=O)c1cnn(-c2ccc(F)cc2)c1-n1cccc1,/,?,.,.,.
COc1ccc(OCC(=O)Nc2cc(-c3nn4c(C)nnc4s3)ccc2C)cc1,.,.,.,.,.
COc1ccc(OC)c(/C=C(/C#N)c2nc(-c3ccc(-c4ccccc4)cc3)cs2)c1,/,.,.,.,.
COc1ccccc1CNc1nc(=S)[nH]c2cc(OC)c(OC)cc12,/,79µM,.,.,.
Cc1nc2cnc(N(C)C)nc2n(CCc2ccccc2)c1=O,/,.[0.501 µM],/,/,/
CCOCCCNC(=O)Cn1ncc2c([nH]c3ccccc32)c1=O,/,.,.,.,.
O=C(NC(=S)Nn1cnnc1)c1cccc(Br)c1,.,11µM,.,.,.
Cc1ccccc1C(=O)Nc1cccc(C(=O)N/N=C/c2cc(Cl)cc([N+](=O)[O-])c2O)c1,/,32µM,22µM,?,50µM
O=C(CC(c1ccccc1)c1ccccc1)Nc1ncn[nH]1,/,.[12.7 µM],79µM,.,.
Cc1ccc(C(=O)NCCc2ccc(Cl)cc2)cc1-n1c(C)nc2cccnc21,/,.,.,.,.
C#CCOCCOCCOCCNc1nc(N2CCN(C(=O)[C@H]([C@@H](C)CC)n3cc(CCCN=C(N)N)nn3)CC2)nc(N2CCN(C(=O)[C@H](CCCCN)n3cc(CC(C)O)nn3)CC2)n1 (stereo partly drawn),.,.[2.33 µM],.,.,.

# Screening data as filed in PubChem.
